Measurements as given in the supplement of paper PMC11006884.
Of roughly 6,500 targets only a part is listed; those with a hit were picked by preference. About 2% of all pairs of compound and target were hits. Unmarked numbers belong to inactive results.

Sequence of UniProt Q13057 (Q13057 whole entry, looked up): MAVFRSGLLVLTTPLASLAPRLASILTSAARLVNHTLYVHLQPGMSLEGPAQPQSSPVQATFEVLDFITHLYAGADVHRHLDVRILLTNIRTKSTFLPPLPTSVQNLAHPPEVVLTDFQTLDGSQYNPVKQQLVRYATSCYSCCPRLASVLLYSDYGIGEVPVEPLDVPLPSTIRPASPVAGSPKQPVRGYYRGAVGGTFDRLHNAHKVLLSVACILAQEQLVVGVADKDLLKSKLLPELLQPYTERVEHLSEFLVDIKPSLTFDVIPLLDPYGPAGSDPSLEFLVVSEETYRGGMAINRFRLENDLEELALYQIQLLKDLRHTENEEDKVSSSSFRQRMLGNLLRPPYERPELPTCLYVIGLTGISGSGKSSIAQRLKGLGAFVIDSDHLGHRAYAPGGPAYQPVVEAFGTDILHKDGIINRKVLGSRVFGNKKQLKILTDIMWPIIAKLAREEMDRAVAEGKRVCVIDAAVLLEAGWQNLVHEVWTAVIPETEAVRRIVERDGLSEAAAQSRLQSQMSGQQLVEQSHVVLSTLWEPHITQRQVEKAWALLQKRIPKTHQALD
Sequence of UniProt P55795 (P55795 whole entry, looked up): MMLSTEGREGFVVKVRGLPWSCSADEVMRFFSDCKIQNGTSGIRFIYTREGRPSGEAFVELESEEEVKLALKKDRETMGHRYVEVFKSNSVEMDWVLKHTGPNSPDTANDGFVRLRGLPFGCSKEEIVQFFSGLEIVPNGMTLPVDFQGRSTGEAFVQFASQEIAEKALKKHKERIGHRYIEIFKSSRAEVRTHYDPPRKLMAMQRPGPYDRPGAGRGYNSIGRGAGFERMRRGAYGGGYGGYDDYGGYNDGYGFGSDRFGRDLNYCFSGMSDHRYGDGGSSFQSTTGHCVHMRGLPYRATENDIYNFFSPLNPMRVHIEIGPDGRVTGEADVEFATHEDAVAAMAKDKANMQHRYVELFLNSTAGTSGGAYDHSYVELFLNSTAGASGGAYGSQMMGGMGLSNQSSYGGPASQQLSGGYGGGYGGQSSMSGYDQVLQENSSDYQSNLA
Sequence of UniProt Q13330 (Q13330 whole entry, looked up): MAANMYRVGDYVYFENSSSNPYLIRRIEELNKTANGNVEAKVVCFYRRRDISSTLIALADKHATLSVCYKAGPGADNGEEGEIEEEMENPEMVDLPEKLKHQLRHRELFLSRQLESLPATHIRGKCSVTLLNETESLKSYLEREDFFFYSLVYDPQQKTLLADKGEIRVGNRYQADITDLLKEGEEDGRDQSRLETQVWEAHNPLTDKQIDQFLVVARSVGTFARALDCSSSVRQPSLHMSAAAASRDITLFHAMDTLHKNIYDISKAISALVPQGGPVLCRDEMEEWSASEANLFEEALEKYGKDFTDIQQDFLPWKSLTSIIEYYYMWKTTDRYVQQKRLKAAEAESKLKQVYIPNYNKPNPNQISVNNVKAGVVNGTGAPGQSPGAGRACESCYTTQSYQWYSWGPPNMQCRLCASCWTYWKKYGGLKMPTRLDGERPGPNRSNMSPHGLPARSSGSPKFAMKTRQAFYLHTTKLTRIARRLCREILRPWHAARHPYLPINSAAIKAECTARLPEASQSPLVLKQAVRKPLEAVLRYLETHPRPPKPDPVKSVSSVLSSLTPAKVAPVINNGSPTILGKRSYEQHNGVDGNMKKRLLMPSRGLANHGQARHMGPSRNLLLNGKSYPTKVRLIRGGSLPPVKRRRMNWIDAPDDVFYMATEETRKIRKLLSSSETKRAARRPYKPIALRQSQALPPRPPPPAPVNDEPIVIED
Sequence of UniProt Q1KMD3 (Q1KMD3 whole entry, looked up): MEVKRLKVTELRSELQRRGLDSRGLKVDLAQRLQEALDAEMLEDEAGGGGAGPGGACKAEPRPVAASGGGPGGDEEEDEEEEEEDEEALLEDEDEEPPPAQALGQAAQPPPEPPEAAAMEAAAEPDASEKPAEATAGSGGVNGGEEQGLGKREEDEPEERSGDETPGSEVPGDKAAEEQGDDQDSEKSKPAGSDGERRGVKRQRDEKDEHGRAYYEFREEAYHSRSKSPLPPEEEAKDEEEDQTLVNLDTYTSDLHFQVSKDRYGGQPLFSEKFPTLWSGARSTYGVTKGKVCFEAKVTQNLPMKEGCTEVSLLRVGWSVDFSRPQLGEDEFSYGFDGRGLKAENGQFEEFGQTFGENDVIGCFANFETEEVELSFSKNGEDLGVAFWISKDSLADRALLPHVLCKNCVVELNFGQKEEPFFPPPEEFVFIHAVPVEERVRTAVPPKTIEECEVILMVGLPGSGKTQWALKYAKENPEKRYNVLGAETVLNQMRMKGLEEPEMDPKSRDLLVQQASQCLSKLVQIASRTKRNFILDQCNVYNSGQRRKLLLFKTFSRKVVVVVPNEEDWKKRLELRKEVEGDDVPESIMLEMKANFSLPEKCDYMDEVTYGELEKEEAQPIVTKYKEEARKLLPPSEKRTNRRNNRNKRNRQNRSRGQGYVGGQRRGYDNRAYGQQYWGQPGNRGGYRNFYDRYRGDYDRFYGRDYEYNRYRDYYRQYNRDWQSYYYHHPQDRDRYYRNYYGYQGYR
Sequence of UniProt P57678 (P57678 whole entry, looked up): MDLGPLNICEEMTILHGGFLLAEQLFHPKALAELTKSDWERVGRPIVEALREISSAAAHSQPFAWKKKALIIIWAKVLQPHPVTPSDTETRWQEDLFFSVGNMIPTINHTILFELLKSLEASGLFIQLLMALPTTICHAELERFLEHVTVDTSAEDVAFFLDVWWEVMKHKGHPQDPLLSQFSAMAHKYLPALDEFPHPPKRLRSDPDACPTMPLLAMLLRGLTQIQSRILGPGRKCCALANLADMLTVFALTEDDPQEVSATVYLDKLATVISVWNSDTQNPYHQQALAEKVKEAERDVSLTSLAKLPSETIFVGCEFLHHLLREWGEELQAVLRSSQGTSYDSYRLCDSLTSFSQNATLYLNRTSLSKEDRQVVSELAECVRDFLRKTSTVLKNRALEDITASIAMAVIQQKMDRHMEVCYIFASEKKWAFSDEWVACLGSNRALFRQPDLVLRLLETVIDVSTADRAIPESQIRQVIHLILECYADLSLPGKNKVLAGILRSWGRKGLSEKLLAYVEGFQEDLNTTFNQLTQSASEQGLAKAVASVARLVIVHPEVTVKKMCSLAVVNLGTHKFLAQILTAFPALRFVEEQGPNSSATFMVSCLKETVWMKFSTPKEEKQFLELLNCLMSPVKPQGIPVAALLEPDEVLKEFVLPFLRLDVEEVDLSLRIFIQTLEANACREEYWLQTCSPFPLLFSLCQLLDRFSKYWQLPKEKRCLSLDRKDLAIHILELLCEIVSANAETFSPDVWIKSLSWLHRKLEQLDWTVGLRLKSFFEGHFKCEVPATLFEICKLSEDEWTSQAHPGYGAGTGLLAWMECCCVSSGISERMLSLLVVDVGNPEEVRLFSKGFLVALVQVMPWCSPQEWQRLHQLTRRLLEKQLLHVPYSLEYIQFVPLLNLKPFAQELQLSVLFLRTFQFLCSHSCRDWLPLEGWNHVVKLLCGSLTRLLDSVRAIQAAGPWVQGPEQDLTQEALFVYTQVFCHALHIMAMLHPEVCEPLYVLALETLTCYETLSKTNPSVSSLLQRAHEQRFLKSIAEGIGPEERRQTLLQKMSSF
Sequence of UniProt Q14247 (Q14247 whole entry, looked up): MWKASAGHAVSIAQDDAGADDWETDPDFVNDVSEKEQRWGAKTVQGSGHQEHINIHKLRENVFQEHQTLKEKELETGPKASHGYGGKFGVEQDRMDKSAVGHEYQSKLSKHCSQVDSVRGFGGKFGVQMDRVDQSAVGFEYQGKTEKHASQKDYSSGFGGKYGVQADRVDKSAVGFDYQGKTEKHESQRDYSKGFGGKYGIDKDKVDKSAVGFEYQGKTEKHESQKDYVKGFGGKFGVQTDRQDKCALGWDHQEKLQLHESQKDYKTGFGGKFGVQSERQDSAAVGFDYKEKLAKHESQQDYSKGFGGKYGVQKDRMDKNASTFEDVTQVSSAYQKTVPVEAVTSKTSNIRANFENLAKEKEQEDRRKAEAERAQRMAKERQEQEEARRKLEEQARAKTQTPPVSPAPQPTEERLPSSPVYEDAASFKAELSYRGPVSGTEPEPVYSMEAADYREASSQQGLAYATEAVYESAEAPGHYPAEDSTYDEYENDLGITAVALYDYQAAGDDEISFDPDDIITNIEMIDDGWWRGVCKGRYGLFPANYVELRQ
Sequence of UniProt P62993 (P62993 whole entry, looked up): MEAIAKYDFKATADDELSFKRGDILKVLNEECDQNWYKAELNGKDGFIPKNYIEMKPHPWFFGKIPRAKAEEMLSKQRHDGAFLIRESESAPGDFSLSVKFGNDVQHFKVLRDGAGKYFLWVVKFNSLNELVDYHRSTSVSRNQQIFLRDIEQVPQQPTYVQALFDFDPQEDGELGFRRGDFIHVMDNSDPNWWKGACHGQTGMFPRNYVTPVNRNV
Sequence of UniProt Q13144 (Q13144 whole entry, looked up): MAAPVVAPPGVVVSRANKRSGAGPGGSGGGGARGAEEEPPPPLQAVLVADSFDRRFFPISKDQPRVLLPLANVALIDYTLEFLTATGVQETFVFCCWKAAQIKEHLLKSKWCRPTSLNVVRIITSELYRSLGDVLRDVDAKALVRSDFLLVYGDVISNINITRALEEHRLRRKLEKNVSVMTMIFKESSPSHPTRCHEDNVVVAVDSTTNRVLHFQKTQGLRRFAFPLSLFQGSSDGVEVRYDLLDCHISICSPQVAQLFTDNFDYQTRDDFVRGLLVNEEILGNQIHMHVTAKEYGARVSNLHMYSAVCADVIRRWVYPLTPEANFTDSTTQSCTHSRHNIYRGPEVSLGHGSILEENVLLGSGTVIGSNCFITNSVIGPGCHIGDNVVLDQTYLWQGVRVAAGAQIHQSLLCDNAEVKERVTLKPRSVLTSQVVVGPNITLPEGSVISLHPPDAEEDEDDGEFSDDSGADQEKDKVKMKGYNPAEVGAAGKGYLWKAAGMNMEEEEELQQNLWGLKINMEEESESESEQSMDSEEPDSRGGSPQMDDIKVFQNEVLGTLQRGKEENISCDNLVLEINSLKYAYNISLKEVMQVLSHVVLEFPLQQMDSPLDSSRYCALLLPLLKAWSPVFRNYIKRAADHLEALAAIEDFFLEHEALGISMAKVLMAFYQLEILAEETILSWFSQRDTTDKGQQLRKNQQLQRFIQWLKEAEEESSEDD

These targets were tested with COC(=O)C#Cc1ccccc1 [methyl 3-phenylpropiolate] (assay: log2 ratio of iodoacetamide-alkyne labeling of the cysteine site, DMSO over compound (competition); higher = stronger covalent engagement of the cysteine by the compound, active = 1 or more). Conditions: 500 µM; treatment time 1 h; system: HEK293T cell lysate.
Method in brief: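 After 1 h at ambient temperature with vehicle or electrophile (500 µM), HEK293T lysate (2 mg/mL) was labelled for 1 h with iodoacetamide alkyne and clicked to sCIP-TMT reagents. Pooled samples were trypsin-digested overnight at 37 °C, streptavidin-enriched, acid-eluted and analysed by Orbitrap Eclipse LC-MS/MS with FAIMS, then quantified in FragPipe over three replicates with duplicate channels. A cysteine's log2 competition ratio is its mean control-channel over mean compound-channel reporter intensity. Cysteines quantified in only one replicate were not included.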
TJP1 C1727 (UniProt Q07157) was tested, and the “log2 ratio of iodoacetamide-alkyne labeling” value (shortened to “log2 ratio”) was 0.0718. UniProt Q15365_C194 was tested, and the “log2 ratio” value was 1.08 (active). With GEMIN4 C382 (UniProt P57678) the “log2 ratio” value was 0.0965. With HNRNPH2 C34 (UniProt P55795) the “log2 ratio” value was 0.0589. In the case of P86790_C358 (UniProt P86791+P86790), the “log2 ratio” value was 0.213. UniProt Q5H9L4_C158 was tested, and the “log2 ratio” value was 1.09 (active). In the case of COASY C144 (UniProt Q13057), the “log2 ratio” value was 1.16 (active). GRB2 C32 (UniProt P62993) was tested, and the “log2 ratio” value was 0.167. HNRNPUL2 C308 (UniProt Q1KMD3) was tested, and the “log2 ratio” value was 0.826. CTTN C112 (UniProt Q14247) was tested, and the “log2 ratio” value was 0.88. For EIF2B5 C335 (UniProt Q13144), the “log2 ratio” value was 0.267. For YARS C250 (UniProt P54577), the “log2 ratio” value was 0.0441. In the case of MTA1 C512 (UniProt Q13330), the “log2 ratio” value was 0.481.
